Screening results deposited in PubChem BioAssay by National Center for Advancing Translational Sciences (NCATS).
An excerpt weighted towards active compounds, which were near 8.7% of everything screened.
AMA1-RON2 inh = inhibitors of Plasmodium falciparum AMA1-RON2 interaction | AlphaScreen AMA1-biotinylated RON2 peptide binding | Potency, µM (doses to about 58.2 µM), inactives show at the highest dose activity change, negative = inhibition, hits mostly inhibitors | 0.2% of 360,000 active;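 further: 0% = vehicle wells and -100% = peptide control; nearly all actives have a fitted effect of over 45% in size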
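AMA1 (3D7) with his tag at 25 nM final met compounds first, then biotinylated RON2 peptide at 25 nM; detection used donor plus acceptor beads, 10 µg/mL apiece, read by AlphaScreen after 30 min at room temperature.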
Pf growth 48h = P. falciparum growth inhibition at 48 hours (one generation); 5.9% of 310,000 active; P. falciparum luciferase growth in erythrocytes, 48 h; Potency, µM (series often up to 28.7 µM), for the others: top-dose activity change, negative = inhibition, hits mostly inhibitors
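Growth was read as firefly luciferase luminescence after a 48 h, 37 C, 5% CO2 exposure of compounds to reporter-bearing P. falciparum cultures (0.1% parasitemia, 2% hematocrit final) in Albumax-supplemented RPMI 1640.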
VACV Venus inh = inhibitors of vaccinia virus (Venus reporter); 0.46% of 330,000 active; AID 720580; Vaccinia virus Venus reporter expression, fluorescence; Potency, µM (series often up to 36.5 µM), without a hit: top-dose activity change, negative = inhibition, usual class: inhibitors; calls by dose curve; tested in A549 cells; further: nearly all actives have a fitted effect of over 30% in size
Vaccinia mCherry = vaccinia inhibition (mCherry reporter); Vaccinia virus mCherry reporter infection, fluorescence; Potency, µM (highest dose often 36.5 µM), without a hit: at the highest dose activity change, negative = inhibition, hits mostly inhibitors; 0.63% of 310,000 active; calls by dose curve; tested in A549 cells; further: nearly all actives have a fitted effect of over 35% in size
Pf growth 96h = P. falciparum growth inhibition at 96 hour, primary screen for plastid delayed-death inhibitors. 6.9% of 320,000 active. Potency, µM (doses to about 28.7 µM), for the others: at the top dose activity change, negative = inhibition, hits mostly inhibitors. P. falciparum luciferase reporter growth, 96 h
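Parasite growth measured via integrated firefly luciferase reporter in P. falciparum. Infected erythrocytes at 2% hematocrit, 0.05% parasitemia final were treated 96 hours at 37 C under 5% CO2, and luminescence was read.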
* = called active by the depositor; i = inactive; ? = inconclusive; . = no result shown; ! = not active in a repeat; [ ] = another dose, or the depositor's remark. Unless noted, the call rests on the fitted dose curve; in most records, active means well fitted curve in the direction sought with a large enough effect; inconclusive means small, poorly fitted or top-dose-only effect, or another doubt; inactive means no such curve, though single readings can be large; an effect the other way counts as inactive or inconclusive. Unless noted, on the % scale 0 is the no-effect control and ±100 the full control effect; potency means the concentration at half of the fitted maximal effect.

SMILES | AMA1-RON2 inh | Pf growth 48h | VACV Venus inh | Vaccinia mCherry | Pf growth 96h
Cc1c(C(=O)Nc2ccc3c(c2)OCO3)sc2nc(-c3ccccc3)cn12 | 0.0% | 13.1µM* | -22.7% | -28.9% | ?
CCC(C(=O)O)C1OC(C(C)C(O)C(C)C(=O)C(CC)C2OC3(C=CC(O)C4(CCC(C)(C5CCC(O)(CC)C(C)O5)O4)O3)C(C)CC2C)C(C)CC1C (stereo not given) | . | 0.0536µM* | . | . | 0.0338µM*
COc1cc(/C=C2\CCC(C3CCCC3)C2=O)cc(OC)c1OC (stereo not given) | 3.1% | -20.4% | -13.5% | -2.1% | 0.0%
Cc1cc(C)c2cccc(NC(=S)NC(=O)c3ccccc3)c2n1 | 61.1% | 10.4µM* | . | . | 1.85µM*
COc1ccc(S(=O)(=O)N2CCCCCC2)cc1NC(=O)Cc1ccccc1F | 2.5% | ? | . | . | ?
O=C1N(Cc2cccc(Cl)c2)C[C@@H]2C[C@@H](c3ccccn3)N3CCC[C@@]123 | 57.1% | ? | . | . | ?
COc1ccc(C)cc1NC(=O)CSc1nc(=O)n(Cc2ccco2)c2c1CCC2 | . | . | -24.1% | -10.9% | .
COc1ccc(F)c(CN2CCN(CCc3ccccc3)C(CCO)C2)c1 (stereo not given) | -24.9% | -23.0% | -4.3% | -11.3% | 3.7µM*
CCN(CC)CCn1c(NC(=O)c2ccc(Cl)cc2)nc2ccccc21 | 29.2% | . | -13.6% | i | 3.7µM*
O=C(Nc1ccc(F)cc1)C1CCC(CNc2c(N3CCCCC3)c(=O)c2=O)CC1 (stereo not given) | 5.0% | 11.7µM* | . | . | ?
COc1ccccc1Nc1c2c(nc3ccccc13)CCC2 | 14.2% | 8.28µM* | -27.3% | ? | ?
COc1ccc(CCNC(=O)c2ccc3c(c2)N(Cc2cc(C)ccc2C)C(=O)c2ccccc2S3=O)cc1OC (stereo not given) | . | . | -19.7% | -26.6% | .
COc1ccc(C2CC(=O)c3cc(-c4nc(-c5cccc([N+](=O)[O-])c5)cs4)c(=O)n(-c4ccccc4N)c3C2)cc1 (stereo not given) | . | . | 13.0% | 16.7% | .
CCN(CC)CCN(Cc1cc2cc(C)ccc2[nH]c1=O)C(=S)NCc1ccco1 | 0.6% | 6.57µM* | -21.9% | -21.0% | ?
Cc1ccc(NC(=O)C2CCN(S(=O)(=O)c3ccc4[nH]c5c(c4c3)CCCCC5)CC2)cc1 | . | . | -23.1% | -22.9% | .
O=C(Nc1cccc(Cl)c1)N1Cc2ccccc2Oc2ncccc21 | . | . | -6.7% | -2.2% | .
C[C@@H](NC(=O)c1nc[nH]c1C(=O)NCc1ccc(CNC(=O)OC(C)(C)C)cc1)c1ccccc1 | 120.7% | 11.7µM* | -17.8% | -2.7% | ?
Cc1ccc(C2C=NN(c3ccccc3)C2=O)cc1 (stereo not given) | 4.8% | 6.57µM* | -20.1% | -6.7% | ?
Cc1c(Cl)cccc1NC(=S)NCCc1ccc(C(F)(F)F)cc1 | 48.9% | 6.57µM* | -17.7% | i | 13.1µM*
CCC(=O)Nc1c(S(=O)(=O)c2ccc(C)cc2)c2nc3ccccc3nc2n1C(C)c1ccccc1 (stereo not given) | 0.1% | ? | -21.7% | -21.7% | ?
Cc1cccc(NS(=O)(=O)c2ccc(-c3cnc(C4CC4)o3)cc2)c1C | 0.0% | ? | . | . | 6.57µM*
CC(C)Cn1c(=O)c(C(=O)Nc2ccccc2S(N)(=O)=O)c(O)c2ccccc21 | 39.2% | 2.0% | ? | ? | -3.1%
Cc1ccc(NC(=O)CCCn2c(=O)c3cccn3c3cccnc32)c(Cl)c1 | . | . | -10.4% | -18.5% | .
CCN(CC)C(=O)c1sc2c(c1C)c(=O)n(-c1ccc(C)c(C)c1)c(=O)n2CC(=O)Nc1ccc(OC)cc1OC | . | . | -17.5% | -28.0% | .
O=C(NCCc1nnc2n1CCN(Cc1ccc(F)cc1)CC2)c1ccc(F)cc1 | . | . | -7.0% | -3.0% | .
SMILES | AMA1-RON2 inh | Pf growth 48h | VACV Venus inh | Vaccinia mCherry | Pf growth 96h
CCOCCCn1c(C)nc2c(c1=O)c1nc3ccccc3nc1n2-c1ccc2c(c1)OCCO2 | 3.3% | 5.22µM* | -9.9% | i | ?
Cc1cccc(NS(=O)(=O)c2ccc3c(c2)Cc2cc(S(=O)(=O)Nc4cccc(C)c4C)ccc2-3)c1C | 5.0% | 9.28µM* | -3.5% | -2.4% | 24.5%
COc1ccc(N2CCN(CCC(O)c3ccc4ccccc4c3)CC2)cc1 (stereo not given) | -27.3% | 3.29µM* | . | . | -14.1%
Nn1cc(-c2ccccc2)nc1SCC(=O)N1CCN(S(=O)(=O)c2ccc3ccccc3c2)CC1 | -0.8% | 9.28µM* | -4.5% | . | .
CCn1ccc2cc(S(=O)(=O)N3CCC(C(=O)NCCc4ccc(C)cc4)CC3)ccc21 | . | . | -7.7% | -17.6% | .
COc1cccc(-c2cc(C(=O)Nc3cnn(Cc4ccc(F)cc4)c3)no2)c1 | 1.9% | 4.8% | . | . | 2.08µM*
Cc1c(C(=O)NCc2ccccc2Cl)sc2ncnc(NCC3CCCO3)c12 (stereo not given) | . | . | 13.2% | -7.0% | .
COc1ccccc1-c1cc(C(=O)NCc2cccs2)no1 | -19.9% | 48.4% | -28.6% | -24.0% | 3.7µM*
CC1CC(C)CN(Cc2nc(N)nc(Nc3ccc4ccccc4c3)n2)C1 (stereo not given) | 2.5% | 11.7µM* | ? | ? | .
O=C(Nc1ccccc1Cl)c1cc(S(=O)(=O)N2CCCCC2)ccc1N1CCOCC1 | -4.7% | 9.28µM* | . | . | 5.86µM*
CCc1cc2c(-c3ccccc3)cc(=O)oc2cc1OC(C)C(=O)O (stereo not given) | -6.4% | 24.9% | . | . | ?
Nc1nc2sc3c(c2c(=O)s1)CCCC3 | -4.6% | 64.7% | -23.3% | -20.6% | 0.0%
CCOc1ccccc1N1CCN(C(=O)c2cc(-c3cc(OC)ccc3OC)nc3ccccc23)CC1 | -7.4% | ? | -4.3% | -11.5% | -20.0%
COC(=O)Cc1cc(=O)[nH]c(/N=C(\N)Nc2ccc(C)cc2)n1 | 18.9% | . | -7.1% | -9.7% | 79.1%
Brc1cccc[n+]1Cc1ccccc1C[n+]1ccccc1Br | . | . | -15.6% | 27.0% | .
Cn1c(C(=O)N2CCC(C(=O)N3CCN(Cc4ccc5c(c4)OCO5)CC3)CC2)cc2sccc21 | -3.4% | ? | -29.0% | -3.3% | 10.4µM*
CC(C)Oc1ccc(C(=O)Nc2cc(S(=O)(=O)N3CCOCC3)ccc2N2CCOCC2)cc1 | 3.2% | 13.1µM* | -29.1% | -12.6% | ?
Cc1ccc(NC(=O)CSc2nc3ccc(Br)cc3[nH]2)c(C)c1 | . | . | -8.3%[7.34 µM] | -12.5%[7.34 µM] | .
CN(CCO)C(=O)c1cn(C2CCCN(Cc3ccc(C(F)(F)F)cc3)C2)nn1 (stereo not given) | . | . | -2.5% | -7.8% | .
O=C(NC1CC2CCCC(C1)N2CC(=O)N1CCCc2ccccc21)C1CCCCC1 (stereo not given) | -6.6% | -8.6% | . | . | 14.7µM*
Cc1ccc(-n2nnnc2CN2CCCCC2)cc1 | -9.7% | -13.1% | -18.7% | -7.3% | 2.08µM*
COC(=O)c1cc(NS(=O)(=O)c2ccc(N3CCOCC3)c(NC(C)=O)c2)cc(C(=O)OC)c1 | 21.9% | 1.6% | -2.7% | 2.7% | ?
COc1ccc(Nc2nnc(SC(C(=O)Nc3cc(C)ccc3C)c3ccccc3)s2)cc1 (stereo not given) | 1.1% | ? | -2.3% | -2.2% | ?
Cc1ccccc1C[n+]1cccc2ccccc21 | 5.1% | 0.37µM* | -20.1% | -19.8% | ?
